Our source for the Potency values is PubChem BioAssay (Tox21).

The structures appear in SMILES notation. Results filed as inconclusive are left out. Where a call stands in place of a potency, no number is given. Calls of active or inactive are those of the source. Calls follow the shape of the dose curve; as a rule, active = well fitted cell-killing curve with a large enough effect in the repeat runs; inconclusive = weak or mixed curves, or effect the other way; inactive = flat fitted curve, though single readings scatter.
Potency is read from the fitted curve at half-maximal effect.

The assay is described as follows: Nuclear factor erythroid 2-related factor 2/antioxidant responsive element (Nrf2/ARE) small molecule agonists: qHTS cell viability counter screen in human keratinocytes (AID 1919968). Also: nearly all actives have a fitted effect of over 55% in size. The settings on record: KeratinoSens HaCaT ARE cells viability, CellTiter-Fluor, 24 h; series mostly up to 92.4 µM. An excerpt:
U.S. Tox21 Program National Center for Advancing Translational Sciences [NCATS] Division of Preclinical Innovation [DPI] U.S. Environmental Protection Agency [EPA] National Institutes of Environmental Health Sciences [NIEHS] National Toxicology Program [NTP] U.S. Food and Drug Administration [FDA] Tox21 Assay Overview: Oxidative stress has been implicated in the pathogenesis of a variety of diseases ranging from cancer to neurodegeneration. The antioxidant response element (ARE) signaling pathway plays an important role in the amelioration of oxidative stress. The KeratinoSens (Givaudan, Switzerland) is an in vitro test method which quantifies luciferase induction as a measure of activation of Keap1-Nrf2-antioxidationt/electrophile response element (ARE) dependant pathway in HaCaT human keratinocytes stably transfected with a selectable plasmid. The KeratinoSens assay is a cell-based assay with a reporter cell line to detect potential skin sensitizers by their ability to induce the Nrf2/ARE-response. The activation of the report gene under culture conditions can be detected by ONE-Glo Luciferase Assay System (Promega, Madison, WI). This cell line has been used to screen the Tox21 10K compound library to identify agonists that induce oxidative stress. The cytotoxicity of the Tox21 compound library against the KS-ARE cell line was tested in parallel by measuring the cell viability using CellTiter- Fluor assay system (Promega, Madison, WI) in the same wells.
Tox21 Assay Protocol Summary: HaCaT derived cell line KeratinoSens were dispensed at 1,500 cells/5uL/well in 1536-well white wall/solid bottom plates using a Multidrop Combi (ThermoFisher Scientific, Waltham, MA) dispenser. After the assay plates were incubated at 37 C/5% CO2 for 5 h, 23 nL of compounds dissolved in DMSO, positive controls or DMSO only was transferred to the assay plate by a pintool workstation (Kalypsys, San Diego, CA). The plates were incubated at 37 C/5% CO2 for 23 h, followed by addition of 1uL/well of CellTiter-Fluor reagent into the assay plates using a Flying Reagent Dispenser (Aurora Discovery, San Diego, CA) for cell viability readout that measures cytotoxicity. After 1 h incubation at 37 C/5% CO2 the fluorescence intensity was measured using a ViewLux (PerkinElmer, Shelton, CT) plate reader.
On the technique in general: In qHTS, concentration-response curves come from the screen itself.
On to `CSc1ccc(C=O)cc1`, for which the Potency result is “inactive”.

Consider `CCCCCCCCCCCCCCC`, for which the Potency result is “inactive”.

As for `O=[N+]([O-])c1nccn1CO[C@@H](CO)[C@H](O)CO`, the Potency result was “inactive”.

With `CCCCCCCC/C=C\CCCCCCCC(=O)OCC`, the Potency result is “inactive”.

Consider `Cc1ccc(NC(=O)c2ccc(CN3CCN(C)CC3)cc2)cc1Nc1nccc(-c2cccnc2)n1`, for which the Potency entry is “inactive”.

`CCCOc1ccc(S(=O)(=O)N2CCN(CC)CC2)cc1-c1nc2c(CC)n(Cc3ccccn3)nc2c(=O)[nH]1`: the Potency entry was “inactive”.

For `Cc1ncc([N+](=O)[O-])n1CC(O)CCl` (stereo not given), the Potency entry was “inactive”.

Turning to `CC(=O)NCCCS(=O)(=O)O`, the Potency result was “inactive”.

Take `Nc1cccc([N+](=O)[O-])c1`: the Potency result was “inactive”.

With `CCCC(C)C(=O)O` (stereo not given), the Potency entry is “inactive”.

For the compound `CCCC(C)CC` (stereo not given), the Potency result is “inactive”.

Consider `O=C(O)CCc1nc2ccccc2[nH]1`, for which the Potency entry is “inactive”.

For `COCCOC[C@H](CC1(C(=O)NC2CCC(C(=O)O)CC2)CCCC1)C(=O)Oc1ccc2c(c1)CCC2` (stereo not given in full), the Potency entry is “inactive”.

As to `CC(C)c1ccc2ncccc2c1`, the Potency entry was “inactive”.

For the compound `O=C(CCCN1CC=C(n2c(=O)[nH]c3ccccc32)CC1)c1ccc(F)cc1`, the Potency entry is “inactive”.

As for `CCCCCCOc1ccccc1C(N)=O`, the Potency result was “inactive”.

Consider `Brc1cc2ccccc2c2ccccc12`, for which the Potency is 30.9 µM (active).

In the case of `CCN(CC)CCNC(=O)COc1ccc(OC)cc1`, the Potency result was “inactive”.

Regarding `COc1cc(Cl)c(OC)cc1N`, the Potency entry is “inactive”.

Take `NC(=O)c1cc[n+](CC2=C(C(=O)[O-])N3C(=O)[C@@H](NC(=O)Cc4cccs4)[C@H]3SC2)cc1`: the Potency result was “inactive”.

As for `C[C@]12CC[C@H]3C(=CCc4cc(O)ccc43)[C@@H]1CCC2=O`, the Potency result was “inactive”.

For the compound `C=CC(=O)OCCn1c(=O)n(CCOC(=O)C=C)c(=O)n(CCOC(=O)C=C)c1=O`, the Potency is 30.6 µM (active).

As for `CCCCCC(C)OC(=O)COc1ccc(Cl)c2cccnc12` (stereo not given), the Potency entry is “inactive”.

With `CCCCNc1ccc(C(=O)OCCOCCOCCOCCOCCOCCOCCOCCOCCOC)cc1`, the Potency result is “inactive”.

As to `CC(C)c1cccc(C(C)C)c1NC(=O)NS(=O)(=O)c1cc(C(C)(C)O)co1`, the Potency entry was “inactive”.

Regarding `CC(C)OC(=O)c1cc(C(=O)OC(C)C)cc([N+](=O)[O-])c1`, the Potency result was “inactive”.

For the compound `CC1(C)C(=O)N(Cl)C(=O)N1Br`, the Potency entry was “inactive”.

As to `O=C(O)Cn1cnnn1`, the Potency result is “inactive”.

For the compound `C1CCC2=NCCCN2CC1`, the Potency result was “inactive”.

Consider `COc1ccc2c(c1)c1c3n2CCN(C)C3=NCC1`, for which the Potency result was “inactive”.

With `CC(=O)[O][Al]`, the Potency result was “inactive”.

Turning to `O=S(=O)(Oc1ccc(Cl)cc1)c1ccccc1`, the Potency entry was “inactive”.

With `O=S(=O)(O)SSS(=O)(=O)O`, the Potency entry is “inactive”.

On to `Fc1ccc(C(c2ccc(F)cc2)N2CCNCC2)cc1`, for which the Potency result was “inactive”.

In the case of `O=C(Nc1cccc(C(F)(F)F)c1)c1cc(Br)cc(Br)c1O`, the Potency is 7.7 µM (active).

In the case of `On1ccccc1=S`, the Potency is 0.27 µM (active).

As to `CCc1cc(SCc2sc(-c3ccc(C(F)(F)F)cc3)nc2CN2CCN(c3ccc(OC)cc3)CC2)ccc1OCC(=O)O`, the Potency is 54.5 µM (active).

For the compound `CCO[Si](CCC1CCC2OC2C1)(OCC)OCC` (stereo not given), the Potency result is “inactive”.

For `CC(C)CCOC(=O)c1ccc(N(C)C)cc1`, the Potency result was “inactive”.

Take `CCCCOC(=O)CC#N`: the Potency result was “inactive”.
